This note sets out measurements from PubChem BioAssay (EPA / NIEHS).

Results filed as inconclusive are left out. Calls of active or inactive are those of the source. How the source made its calls: active means hit-call score of the fitted dose curve at least 0.9, where 1 is the maximum; inconclusive means response in the unintended direction; inactive means score below 0.9.

The assay can be described thus: TOX21_p53_BLA_p3_viability: Viability Assessment in the Tox21 HCT-116 p53 Agonism Beta-lactamase Assay, Phase 3 (AID 2283593).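 Further: cells exposed to compound for 16 h before reading.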 The source says: TOX21_p53_BLA_p3 is a cell-based, single-readout assay that uses HCT116, a human intestinal cell line, […] in a 1536-well plate.TOX21_p53_BLA_p3_viability is an assay readout measuring cellular ATP content and detected with CellTiter-Glo Luciferase-coupled ATP quantitation.TOX21_p53_BLA_p3_viability used a type of viability reporter where loss-of-signal activity can be used to understand changes in the cell viability. Furthermore, this assay endpoint can be referred to as a secondary readout, because this assay has produced multiple assay endpoints where this one serves a viability function. To generalize the intended target to other relatable targets, this assay endpoint is annotated to the cell cycle intended target family, where the subfamily is cytotoxicity.
Thawing Method: Place 14 mL of pre-warmed thaw medium into a 15 mL of conical tub. Remove the vial of cells to be thawed from liquid nitrogen and thaw rapidly by placing at 37C in a water bath with gentle agitation for 1-2 minutes. Decontaminate the vial by wiping with 70% ethanol before opening in a biological safety cabinet. Transfer the vial contents drop-wise into 14 mL of thaw medium in a sterile 15-mL conical tub. Centrifuge cells at 900 rpm for 4 minutes and resuspend in thaw medium. Transfer contents to the T75 tissue culture flask containing Thaw Medium and place flask in a humidified 37C/5% CO2 incubator. Switch to growth medium at first passage.Propagation Method: Aspirate medium, rinse once in DPBS, add 0.25% Trypsin/EDTA and swirl to coat the cell evenly. Add an equal volume of Growth Medium to inactivate Trypsin after 2-3 minutes incubation at 37C. Centrifuge cells at 900 rpm for 4 minutes and resuspend in growth medium. Cell should be passage or fed at least twice a week.Assay Protocol: Harvest cells from culture in growth medium and resuspend in assay medium. 2.2 Dispense 4000 cells/5 uL/well into 1536-well black/clear bottom plates using a Multidrop dispenser. After the cells were incubated at 37C for 5 hours, 23 nL of compounds dissolved in DMSO were transferred to the assay plate by a PinTool resulting in a 217-fold dilution. Incubate the plates for 16 hours at 37C, 5% CO2. Add 1 uL of 6X LiveBLAzer FRET B/G (CCF4-AM) Substrate Mixture to each well using a BioRAPTR dispenser and incubate the plates at room temperature for 2 hours. Measure fluorescence intensity at 460 and 530 nm emission and 405 nm excitation by an Envision detector. Data is expressed as the ratio of 460nm/530nm emissions. Add 4 uL of Cell-titer Glo to each well using BioRAPTR and incubate the plates at room temperature for […]. For cell viability readout that measures cytotoxicity, 4 ul/well of CellTiter-Glo reagent was added into the assay plates using a Flying Reagent Dispenser. After 30 min incubation at room temperature, the luminescence intensity in the plates was measured using a ViewLux plate reader.
As for `Clc1ccc(C(Cl)(Cl)Cl)c(Cl)c1`, the outcome was inactive.
Turning to `C=C(C#N)CCC#N`, the compound was called inactive.
`CCCCCCI`: the compound was classed as inactive.
Still for that read-out and setting: the value for `CC[N+](C)(CC)CCOC(=O)C(O)(c1ccccc1)c1ccccc1` was “inactive”; that for `N#CC(C#N)=Cc1cc(O)c(O)c(O)c1` was “inactive”.
In the case of `N#Cc1cc(I)c(O)c(I)c1`, the outcome was inactive.
The same measure, in the same setting: the value for `CCCCCCC#N` was “inactive”; that for `CC(Cl)(Cl)Cl` was “inactive”; that for `CC(=O)[C@H]1CC[C@H]2[C@@H]3CC[C@@H]4C[C@H](O)CC[C@]4(C)[C@H]3CC[C@]12C` was “inactive”.
The same measure, in the same setting: the same measure for `CCc1cc(OC)c(C[C@@H](C)N)cc1OC`: “inactive”.
Still for that read-out and setting: the value for `c1ccc2cc3c(cc2c1)-c1cccc2cccc-3c12` was “inactive”; that for `CCCC[N+](CCCC)(CCCC)CCCC` was “inactive”.
For `NCC(O)c1ccc(O)cc1` (stereo not given), the compound was classed as inactive.
The same measure, in the same setting: the value for `CCCN(CCC)C(=O)Cc1c(-c2ccc(Cl)cc2)nc2ccc(Cl)cn12` was “inactive”; that for `NC(=S)c1c(Cl)cccc1Cl` was “inactive”; that for `CC(C)NCC(O)c1ccccc1Cl` (stereo not given) was “inactive”.
Same read-out and setting: the value for `O=C(O)CC[N+](=O)[O-]` was “inactive”.
Turning to `NC1(c2ccccc2)CCCCC1`, the compound was classed as inactive.
Same read-out and setting: the value for `Nc1cc(Cl)cc(Cl)c1` was “inactive”.
In general, AC50 refers to the concentration at which the activity in the assay is half-maximal. Consider `Clc1ccccc1-c1ccccc1Cl`, for which the AC50 was 62.2 µM (active).
`Oc1ccc(Cl)c(Cl)c1Cl`: the call was inactive.
Turning to `Nc1cc(Cl)ccc1Cl`, the outcome was inactive.
Same read-out and setting: the same measure for `CC1NCCOC1c1ccccc1` (stereo not given): “inactive”; for `COP(=O)(OC)Oc1ccc([N+](=O)[O-])cc1`: “inactive”; for `O=C1C(Cl)C(CCl)CN1c1cccc(C(F)(F)F)c1` (stereo not given): “inactive”.
The same measure, in the same setting: the same measure for `COC(=O)COc1ccc(Cl)cc1Cl`: “inactive”; for `O=[N+]([O-])c1ccc(Oc2ccc(C(F)(F)F)cc2[N+](=O)[O-])cc1`: “inactive”; for `CC(=O)C(Cl)Cl`: “inactive”.
Still for that read-out and setting: the same measure for `CNC(C)[C@@H]1CC[C@@H](N)[C@@H](O[C@H]2[C@H](O)[C@@H](O[C@H]3OC[C@](C)(O)[C@H](NC)[C@H]3O)[C@H](N)C[C@@H]2N)O1` (stereo not given in full) (tested in a mixture with another compound): “inactive”; for `CCC(=O)O[C@](Cc1ccccc1)(c1ccccc1)[C@H](C)CN(C)C`: “inactive”.
Consider `O=[N+]([O-])c1ccc([As](=O)(O)O)cc1`, for which the result was inactive.
Still for that read-out and setting: the same measure for `O=c1[nH]c(Cl)c(Cl)cc1Cl`: “inactive”; for `COc1ccc2c(c1OC)C(=O)O[C@@H]2[C@H]1c2cc3c(cc2CCN1C)OCO3`: “inactive”; for `CC[n+]1c(-c2ccccc2)c2cc(N)ccc2c2ccc(N)cc21`: “inactive”.
Same read-out and setting: the same measure for `CSCCCN=C=S`: “inactive”.
Still for that read-out and setting: the same measure for `O=C(O)C(Cl)(Cl)Br`: “inactive”; for `O=c1[nH]cc(N(CCCl)CCCl)c(=O)[nH]1`: “inactive”; for `C[C@]12CC[C@H]3[C@@H](CCC4=CC(=O)CC[C@@H]43)[C@@H]1CC[C@@H]2OC(=O)CCc1ccccc1`: “inactive”.
Regarding `O=C1Nc2ccc(Cl)cc2C(c2ccccc2)=NC1O` (stereo not given), the outcome was inactive.
For the compound `CC(C)(O)[C@@H]1[C@H]2OC(=O)[C@@H]1[C@]1(O)C[C@H]3O[C@]34C(=O)O[C@H]2[C@]14C` (tested in a mixture with another compound), the result was inactive.
